The source of these data is PubChem BioAssay (EPA / NIEHS).

Results filed as inconclusive are left out. Calls of active or inactive are those of the source. Rule for the calls: active = hit-call score of the fitted dose curve at least 0.9, where 1 is the maximum; inconclusive = response in the unintended direction; inactive = score below 0.9.

Sequence of Glucocorticoid receptor (Homo sapiens) (P04150 whole entry, looked up): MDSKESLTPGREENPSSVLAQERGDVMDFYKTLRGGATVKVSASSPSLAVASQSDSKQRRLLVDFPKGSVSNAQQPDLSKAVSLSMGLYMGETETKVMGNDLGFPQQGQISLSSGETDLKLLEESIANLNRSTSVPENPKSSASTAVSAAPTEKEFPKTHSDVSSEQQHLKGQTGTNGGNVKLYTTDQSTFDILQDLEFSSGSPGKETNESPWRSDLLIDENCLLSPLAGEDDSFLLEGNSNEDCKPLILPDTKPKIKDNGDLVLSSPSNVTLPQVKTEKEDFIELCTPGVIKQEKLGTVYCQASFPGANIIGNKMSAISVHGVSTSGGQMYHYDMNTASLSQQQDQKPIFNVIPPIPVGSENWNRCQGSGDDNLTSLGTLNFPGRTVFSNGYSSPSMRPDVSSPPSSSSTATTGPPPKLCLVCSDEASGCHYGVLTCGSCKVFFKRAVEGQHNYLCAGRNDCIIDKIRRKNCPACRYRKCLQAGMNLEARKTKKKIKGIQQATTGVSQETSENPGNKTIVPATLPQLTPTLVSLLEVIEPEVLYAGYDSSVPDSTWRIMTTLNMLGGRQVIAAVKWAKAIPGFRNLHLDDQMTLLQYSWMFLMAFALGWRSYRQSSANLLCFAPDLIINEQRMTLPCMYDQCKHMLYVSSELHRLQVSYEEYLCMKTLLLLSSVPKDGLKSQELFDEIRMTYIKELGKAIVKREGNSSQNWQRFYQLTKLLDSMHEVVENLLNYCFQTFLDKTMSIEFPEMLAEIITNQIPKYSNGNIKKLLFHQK

This experiment has as its target Glucocorticoid receptor (Homo sapiens) (UniProt P04150). Put plainly: ATG_GR_TRANS: Attagene TRANS-FACTORIAL HepG2 Assay for human Glucocorticoid Receptor (GR) (AID 2282978).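 Note: activators score as hits since higher reporter transcript over DMSO is fitted.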 Conditions: HepG2 Attagene TRANS GR reporter, mRNA transcription. The protocol:
ATG_TRANS is a cell-based, multiplexed-readout assay that uses HepG2, a human liver cell line, with measurements taken at 24 hours after chemical dosing in a 24-well plate.ATG_GR_TRANS is one of 30 assay component(s) measured or calculated from the ATG_TRANS assay. It is designed to make measurements of mRNA induction, a form of inducible reporter, as detected with fluorescence intensity signals by Reverse transcription polymerase chain reaction (RT-PCR) and Capillary electrophoresis technology.Data from the assay component ATG_GR_TRANS was analyzed into 1 assay endpoint. This assay endpoint, ATG_GR_TRANS, was analyzed in the positive analysis fitting direction relative to DMSO as the negative control and baseline of activity. Using a type of inducible reporter, measures of mRNA for gain-of-signal activity can be used to understand the reporter gene at the transcription factor-level as they relate to the gene NR3C1. Furthermore, this assay endpoint can be referred to as a primary readout, because this assay has produced multiple assay endpoints where this one serves a reporter gene function. To generalize the intended target to other relatable targets, this assay endpoint is annotated to the nuclear receptor intended target family, where the subfamily is steroidal.
Human liver HepG2 cells are transiently transfected with multiple reporter transcription units (MRTUs) in 6-well plates using FuGene 6 reagent (Roche; 3 ml FuGene/1 mg DNA). The MRTU constructs are regulated by a cis-regulating element (promoter). […] A major difference between the CIS and TRANS system is that in CIS activities of endogenous TFs are measured, whereas the TRANS assay evaluates changes in activities of exogenous, chimeric NR-Gal4 proteins. […] At the end of 24 hour incubation, total RNA was isolated using TriZol reagent (Invitrogen). The isolated RNA is then reverse-transcribed using oligo(dT) primer and Mo-MLV reverse transcriptase (Invitrogen) with DNAse I (Ambion) treatment for 30 min. The one-tenth of the produced cDNA was amplified by PCR using Taq DNA polymerase (Invitrogen) and two reporter sequence-specific primers. The PCR products were fluorescently labeled by primer extension with 6-arboxyfluorescein (6-FAM) 5'-labeled reporter sequence-specific primer (2 min at 95 C, 20 s at 68 C and 10 min at 72 C) and these products were digested with 5U of HpaI (New England Biolabs) for 2h at 37 C. The fragments were purified using Qiaquick PCR columns (Qiagen), analyzed on an ABI 3130xL genetic analyzer (Applied Biosystems) with peak positions identified by using a set of X-rhodamine (ROX)-labeled MapMarker1000 molecular weight standards (BioVentures). The raw capillary electrophoresis data was processed using Attagraph software (Attagene).
For the molecule `CN(C)N=O`, the molecule was called inactive. On to `CC12CC1(C)C(=O)N(c1cc(Cl)cc(Cl)c1)C2=O` (stereo not given), for which the outcome was inactive. The same measure, in the same setting: for `CCCCC(CC)CO[N+](=O)[O-]` (stereo not given) the value was “inactive”.

For `O=C1CCCN1`, the call was inactive. For `Clc1nc(Cl)nc(Cl)n1`, the result was inactive. As to `O=CC=O`, the molecule was classed as inactive.

Regarding `Clc1ccc(COC(Cn2ccnc2)c2ccc(Cl)cc2Cl)cc1` (stereo not given), the outcome was inactive. Same read-out and setting: for `Oc1c(I)cc(I)cc1I` the value was “inactive”; for `Oc1ccc(-c2ccccc2)cc1`, “inactive”. Consider `O=P(O)(O)CN(CP(=O)(O)O)CP(=O)(O)O`, for which the outcome was inactive. As for `Cc1cc(=O)[nH]o1`, the result was inactive.

Regarding `CC(C)(OO)c1ccccc1`, the outcome was inactive. On to `ClC1=C(Cl)[C@]2(Cl)[C@@H]3[C@@H](Cl)[C@@H](Cl)C[C@@H]3[C@@]1(Cl)C2(Cl)Cl`, for which the call was inactive. As for `C=C(C)C(=O)[O][Sn]([CH2]CCC)([CH2]CCC)[CH2]CCC`, the AC50 is 1980 nM (active).

Take `CC(=O)C=C(C)C`: the result was inactive. For `CCCCCCCCc1ccc(O)cc1`, the molecule was called inactive. Consider `C[C@]12CCC(=O)C[C@@H]1CC[C@@H]1[C@@H]2CC[C@]2(C)[C@@H](O)CC[C@@H]12`, for which the outcome was inactive.

Turning to `CCc1ccccc1C`, the molecule was classed as inactive. In the case of `CCC1(c2ccc(N)cc2)CCC(=O)NC1=O` (stereo not given), the outcome was inactive. With `CC(=O)[O][Hg][c]1ccccc1`, the result was inactive. As to `CC(=O)OC(c1ccccc1)C(Cl)(Cl)Cl` (stereo not given), the outcome was inactive. For `CCC(C)(C)c1ccc(O)c(C(C)(C)CC)c1`, the molecule was classed as inactive. For the molecule `CC(=O)C(Cl)C(=O)N(C)C` (stereo not given), the outcome was inactive. Same read-out and setting: for `CC(=O)c1cc(C(C)(C)C)cc2c1CCC2(C)C` the value was “inactive”; for `CC(C)(c1ccc(OCC2CO2)cc1)c1ccc(OCC2CO2)cc1` (stereo not given), “inactive”; for `ClCC(Cl)CCl`, “inactive”. Consider `CCOP(=S)(OCC)SCSP(=S)(OCC)OCC`, for which the call was inactive. Turning to `Fc1ccc(C2(Cn3cncn3)OC2c2ccccc2Cl)cc1` (stereo not given), the result was inactive. In the case of `C[C@]12CC[C@H](O)CC1=CC[C@@H]1[C@@H]2CC[C@]2(C)C(=O)CC[C@@H]12`, the call was inactive. Take `COC(=O)Cc1ccccc1`: the result was inactive. Turning to `CC(C)(C)c1cc(O)ccc1O`, the call was inactive. Same read-out and setting: next, `Nc1ccc(Cl)cc1C(=O)c1ccccc1`: “inactive”; `CCSC(C)CC1CC(=O)C(C(CC)=NOC/C=C/Cl)=C(O)C1` (stereo not given): “inactive”; `COC(=O)c1sccc1S(=O)(=O)NC(=O)Nc1nc(C)nc(OC)n1`: “inactive”. Regarding `COc1ccc(OC)c(C=O)c1`, the outcome was inactive.

For `COS(=O)(=O)c1ccc(C)cc1`, the result was inactive. Still for that read-out and setting: next, `O=C(Cc1ccccc1)c1ccccc1`: “inactive”; `CN(CCCC(=O)c1cccnc1)N=O`: “inactive”. On to `CNC(=O)O/N=C/C(C)(C)S(C)=O` (stereo not given), for which the outcome was inactive.

On to `C[C@@H](Oc1ccc(Cl)cc1Cl)C(=O)O`, for which the molecule was called inactive.
